Results taken from the supplement of paper PMC10338343.
± gives the standard deviation.

What follows are sequences tested on MILI (PIWIL2) piRISC loaded with piRNA #1 (26 nt) (assay: pre-steady-state target cleavage rate (min^-1); guide: piRNA #1 5'p-UGAGGUAGUAGGUUGUAUAGUAUCCA; MIWI and MILI are mouse PIWI proteins and EfPiwi is from a freshwater sponge; tags in brackets are library labels; higher = faster piRNA-guided slicing of the target). Settings: auxiliary factor: 500 nM mouse GTSF1.
Procedure, shortened: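 In Cleave-'n-Seq, a transcribed, DNA-blocked target RNA library (0.1 nM) was combined with 1 nM active affinity-purified piRISC bearing one synthetic guide, with or without 500 nM GTSF1 partner protein. Reactions ran in HEPES–potassium acetate buffer at 33 °C for 0–8 or 0–960 min. Uncleaved targets were sequenced and normalised to depth and to weakly complementary targets, three trials were pooled, and k3 was capped at 0.0001 min^-1. The pre-steady-state cleavage rate was obtained by fitting a burst-and-steady-state model.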

| Sequence | pre-steady-state target cleavage rate |
| --- | --- |
| GGAGUGCAUACUAUUCAACCUACUACCUCA | 0.182 ± 0.011 |
| GGAGACCUAUGUAUACAUCCUACAACCUCA | 0.114 ± 0.014 |
| GGAGACCAUACAAUACAACCUACUUCCUCA | 0.125 ± 0.016 |
| GGAGACCAUACUAUUCAUCCUACUACCUCA | 0.271 ± 0.019 |
| GGAGACCUUACUAUACAACCAUCUACCUCA | 0.00422 ± 0.0032 |
| GGAGACCUUACUAUAGAUCCUACUACCUCA | 0.204 ± 0.017 |
| GGAGACCUAUGUGUACAACCUACUACCUCA | 0.0178 ± 0.0035 |
| GGAGACCUAUCUAAACAUCCUACUACCUCA | 0.116 ± 0.015 |
| GGAGACCUAUGAUAUGAUCCUACUACCACA | < 0.0001 |
| GGAGACCUUACUAUACAACCUACUGACCUCA | 0.107 ± 0.017 |
| GGAGACCUAUGUAUACUACCUAGUACCUCA | 0.00575 ± 0.0022 |
| GGAGACCUAUGAAUACAACGUACUACCACA | 0.00353 ± 0.0029 |
| GGAGACCUUACUAUACAACCUACUAGCACA | 0.0607 ± 0.017 |
| GGAGACCUAUGAAUACAAGGUACUACCUCA | 0.00378 ± 0.003 |
| GGAGUGGAUACUUUUCAACCUACUACCUCA | 0.156 ± 0.0072 |
| GGAGACCUUACUAUACAUCCUUCUACCUCA | 0.0405 ± 0.0086 |
| GGAGACCUAUGUAUACCACCUACUACCUCA | 0.0404 ± 0.0088 |
| GGAGACCUAUCUAUCACAACCUACUACCUCA | 0.0519 ± 0.01 |
| GGAGACCUAUGAAUAGAACCUACUACCUCA | 0.00534 ± 0.0016 |
| GGAGACCUAUGAUAACAACCUACUACCUCA [g2:g16:cont:t1A] | 0.00406 ± 0.003 |

| Sequence | pre-steady-state target cleavage rate |
| --- | --- |
| GGAGACCUAUGUAUACUACCUACUUCCUCA | 0.0346 ± 0.0069 |
| GGAGACCUUACUAUACUACCUACUACCUCA | 0.159 ± 0.014 |
| GGAGACCUUACUUUACAACCAACUACCUCA | 0.00491 ± 0.0033 |
| GGAGACCUAUCUAAACUACCUACUACCUCA | 0.051 ± 0.012 |
| GGAGACCUAUGUAUACAACCUACUAACUCA | 0.0355 ± 0.0081 |
| GGAGACCUAUGAUAUGUUGGUACUACCAGA [g4:g10:cont:t1A] | < 0.0001 |
| GGAGACCUAUGAUAUGUAGGAACUACCUCA | < 0.0001 |
| GGAGACGUUACUAUACAACCUACUUCCUCA | 0.0496 ± 0.013 |
| GGAGACCUUACUAUACAACCUACAAGCUCA | 0.103 ± 0.03 |
| GGAGAGGAUUCUAUAGAACCUACUACCUCA | 0.157 ± 0.011 |
| GGAGACGAAACUAUAGAACCUACUACCUCA | 0.146 ± 0.014 |
| GGAGACCUAUGUAUACUUCCUACUACCUCA | 0.0232 ± 0.005 |
| GGAGACCUAUGAUUACAACCUACUACCUCCA | 0.00682 ± 0.0026 |
| GGAGACCUAACUAUACAACCUACAACCUCA | 0.108 ± 0.026 |
| GGAGACCUUACUAUAAACCUACUACCUCA | 0.00481 ± 0.0027 |
| GGAGACCUAUGUAUACAAGCUACAACCUCA | 0.0946 ± 0.011 |
| GGAGACCUAUGAUUACAACCUACUACUCUCA | 0.00541 ± 0.0034 |
| GGAGACCUAUCUAUAGUUCCUACUACCUCA | 0.0473 ± 0.012 |
| GGAGACCUAUGAUUACAACCUACUACCUGCA | 0.00769 ± 0.0026 |
| GGAGACCUAUGUAUACAACCUACUACCUAA | 0.0593 ± 0.0072 |
